Results from publication PMC5540273 (PLoS ONE, 2017).

tested on: WEE2; settings: concentration: 1 μM, replicates: in singlicate; n = 1
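Also: KINOMEscan kinase panel screen.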

SMILES	%Inh [%]
Nc1nc(N)c2nc(-c3ccccc3)[nH]c2n1 [SKF-12778]	0
COc1cc2nccc(Nc3cccc(Oc4ccccc4)c3)c2cc1OC.Cl [GW284543]	14
CCc1ccc(-c2ccc3c(c2)-c2nn(C)cc2S(=O)(=O)N3C)cc1	0
O=C(NCc1cccs1)c1cc(C(=O)c2c(Cl)cccc2Cl)c[nH]1 [GW823670]	5
CCCC(=O)Nc1n[nH]c2ncc(-c3cccc4ccccc34)cc12 [SB-642057]	0
CCC(=O)c1c(-c2ccccc2)c2cc(Cl)ccc2c(=O)n1Cc1cc(S(C)(=O)=O)n(CC(F)F)n1	0
Nc1ncnc2c1ncn2-c1cccc(F)c1 [SKF-97560]	0
Cc1c(Cn2c(C)nn3c(=O)cc(N4CCO[C@H](C)C4)nc23)cccc1C(F)(F)F [GSK2373690]	5
COc1cc(Nc2nccc(N3CCC(NC(=O)C4COc5ccccc5O4)C3)n2)cc(OC)c1OC (stereo not drawn) [GSK1379761]	0
Cc1ccccc1COc1cc(-n2cnc3cc(Cl)ccc32)sc1C(N)=O [GW813349]	5
Cc1ccc(-c2ccc3c(ccc4sc5c(c43)NC[C@@H](C)N=C5N(C)C)n2)cn1	0
Fc1cccc(CSc2nnc(-c3ccc4c(c3)CCO4)o2)c1	16
CN1C(=O)C(Nc2cc(Cl)c(O)c(Cl)c2)=C(c2ccc(Cl)cc2)C1=O [SB-404321]	15
CCC(=O)c1c(-c2ccccc2)c2cc(Cl)ccc2c(=O)n1Cc1ccc(C(=O)O)cc1	4
COc1cc(Nc2nccc(N3CCC(NC(=O)C(C)c4ccc(Cl)cc4)C3)n2)cc(OC)c1OC (stereo not drawn) [GSK1379757]	0
C[C@@H]1CC[C@H](C(=O)NC2CCCCC2)CN1c1cc(-c2ccc3c(N)n[nH]c3c2)nc(N)n1 [GSK2291363]	26
COc1ccc(-c2coc3ccc(-c4nnc(SCc5cccc(C#N)c5)o4)cc23)cc1	8
CCS(=O)c1ccc(-c2coc3ccc(-c4nnc(C)o4)cc23)cc1 (stereo not drawn)	0

SMILES	%Inh [%]
Cc1cc(Nc2nc(-c3cccc(C)n3)nc3ccccc23)ccn1 [GW872411]	2
COC(=O)c1c(-c2ccccc2)c2cc(Br)ccc2c(=O)n1Cc1ccc(S(C)(=O)=O)cc1	16
Nc1nccc2scc(-c3ccc4c(c3)CCN4C(=O)Cc3ccccc3)c12 [GSK2576924]	0
O=C(NCCNc1ccnc(Nc2ccc(F)cc2)n1)Nc1ccc2c(c1)OCO2 [GSK1379882]	6
COC(=O)c1c(-c2ccccc2)c2cc(Br)ccc2c(=O)n1Cc1ccc(NC(=O)CCC(=O)O)cc1	21
Nc1ncnc2c1ncn2-c1ccc(Cl)cc1 [AH2635]	11
O=C(Nc1n[nH]c2cc(-c3ccccc3F)ccc12)C1CC1 [SB-733371]	0
Nc1n[nH]c2nnc(-c3ccccc3)c(-c3ccccc3)c12 [GW554060]	9
FC(F)(F)c1ccc(-c2ncn(CCCN3CCOCC3)c2-c2ccncc2)cc1 [SB-217780]	34
COc1ccc(-n2cnc3c(N)ncnc32)cc1 [SKF-97236]	0
CCC(=O)c1c(-c2ccccc2)c2cc(Cl)ccc2c(=O)n1Cc1cc(C(=O)NC2CC2)n(C)n1	0
CCC(=O)c1c(-c2ccccc2)c2cc(Cl)ccc2c(=O)n1Cc1cc(S(C)(=O)=O)n(CCC(C)(C)O)n1	0
COC(=O)c1c(-c2ccccc2)c2cc(C)ccc2c(=O)n1Cc1ccccc1	6
COc1cc(Nc2ccnc3ccc(C(F)(F)F)cc23)cc(OC)c1OC [GW577382]	14
COc1ccc(-c2cc3c(C)nc(N)nc3n([C@H]3CC[C@H](OCCO)CC3)c2=O)cn1	0
Cc1nnc(-c2ccc3ncn(-c4ccc(S(C)=O)cc4)c3c2)o1 (stereo not drawn)	21
COc1cc2ncn(-c3cc(OCc4ccc(S(C)(=O)=O)cc4)c(C(N)=O)s3)c2cc1OC [GW869979]	0
CCC(=O)c1c(-c2ccccc2)c2cc(Cl)ccc2c(=O)n1Cc1cc(S(C)(=O)=O)n(CC(N)=O)n1	0
